This passage reports inhibition results from ChEMBL document CHEMBL1961873, “Compounds: GSK PKIS; Assays: Nanosyn kinase panel” (2012).

Molecules are shown by their SMILES.

In general, inhibition refers to the relative decrease from the control value, in per cent.

The target of assay [1] is Tyrosine-protein kinase Fer (Homo sapiens) (UniProt P16591). The following applies: at 1 µM.
Assay [2] concerns the target Tyrosine-protein kinase Fes/Fps (Homo sapiens) (UniProt P07332). As to conditions: at 0.1 µM.
Assay [3] shares this target. As to conditions: at 1 µM.
Assay [4] addresses Fibroblast growth factor receptor 1 (Homo sapiens) (UniProt P11362). As to conditions: at 0.1 µM.
Assay [5] has the same target. The following applies: at 1 µM.
Assay [6] has as its target Fibroblast growth factor receptor 2 (Homo sapiens) (UniProt P21802). The following applies: at 0.1 µM.
Assay [7] shares this target. As to conditions: at 1 µM.
In assay [8] the target is Fibroblast growth factor receptor 3 (Homo sapiens) (UniProt P22607). As to conditions: at 0.1 µM.
The target is the same in assay [9]. As to conditions: at 1 µM.
Assay [10] has as its target Fibroblast growth factor receptor 4 (Homo sapiens) (UniProt P22455). The following applies: at 0.1 µM.
For assay [11] the target is unchanged. The following applies: at 1 µM.
Assay [12] has as its target Tyrosine-protein kinase Fgr (Homo sapiens) (UniProt P09769). The following applies: at 0.1 µM.
Assay [13] has the same target. The following applies: at 1 µM.
Assay [14] deals with Vascular endothelial growth factor receptor 1 (Homo sapiens) (UniProt P17948). The following applies: at 0.1 µM.
Assay [15] shares this target. The following applies: at 1 µM.
The target of assay [16] is Receptor-type tyrosine-protein kinase FLT3 (Homo sapiens) (UniProt P36888). The following applies: at 0.1 µM.
Assay [17] shares this target. The following applies: at 1 µM.
For assay [18], the system named is T1, Receptor-type tyrosine-protein kinase FLT3 (Homo sapiens), P36888 [D835Y].
T1 sequence (whole entry): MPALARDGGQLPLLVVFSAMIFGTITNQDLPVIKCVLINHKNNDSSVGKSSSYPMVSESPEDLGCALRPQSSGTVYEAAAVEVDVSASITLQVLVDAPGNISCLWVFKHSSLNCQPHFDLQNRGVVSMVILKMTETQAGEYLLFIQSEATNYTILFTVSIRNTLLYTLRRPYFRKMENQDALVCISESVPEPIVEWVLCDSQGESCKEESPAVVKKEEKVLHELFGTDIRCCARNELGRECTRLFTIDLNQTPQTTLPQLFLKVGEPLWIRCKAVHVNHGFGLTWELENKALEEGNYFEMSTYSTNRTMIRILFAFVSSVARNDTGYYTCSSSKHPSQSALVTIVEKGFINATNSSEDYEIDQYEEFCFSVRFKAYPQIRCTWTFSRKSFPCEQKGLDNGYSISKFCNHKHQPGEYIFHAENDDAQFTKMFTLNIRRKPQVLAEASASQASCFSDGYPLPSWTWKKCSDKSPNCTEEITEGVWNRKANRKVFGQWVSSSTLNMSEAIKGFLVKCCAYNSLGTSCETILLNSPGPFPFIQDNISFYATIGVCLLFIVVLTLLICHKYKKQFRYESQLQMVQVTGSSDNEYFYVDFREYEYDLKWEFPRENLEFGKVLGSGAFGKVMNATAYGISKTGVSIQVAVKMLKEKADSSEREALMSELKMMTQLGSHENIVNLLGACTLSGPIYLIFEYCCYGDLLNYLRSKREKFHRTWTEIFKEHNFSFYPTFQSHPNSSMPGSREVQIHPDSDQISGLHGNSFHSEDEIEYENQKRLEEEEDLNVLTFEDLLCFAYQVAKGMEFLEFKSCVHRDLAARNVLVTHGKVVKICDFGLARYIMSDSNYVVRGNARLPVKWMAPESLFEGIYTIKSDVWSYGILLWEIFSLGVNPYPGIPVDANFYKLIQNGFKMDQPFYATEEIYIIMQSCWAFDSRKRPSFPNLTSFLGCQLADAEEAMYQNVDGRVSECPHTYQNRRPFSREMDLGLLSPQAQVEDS
The following applies: at 0.1 µM.

Assay [19] has as its target Non-receptor tyrosine-protein kinase TYK2 (Homo sapiens) (UniProt P29597). The following applies: at 1 µM.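 Further: values are mean percent inhibition of TYK2 kinase.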
For assay [20], the target named is T2, Tyrosine-protein kinase receptor TYRO3 (Homo sapiens) (UniProt Q06418).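 Further: reported percentages are averaged inhibition values of TYRO3 kinase activity.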
T2 sequence (whole entry): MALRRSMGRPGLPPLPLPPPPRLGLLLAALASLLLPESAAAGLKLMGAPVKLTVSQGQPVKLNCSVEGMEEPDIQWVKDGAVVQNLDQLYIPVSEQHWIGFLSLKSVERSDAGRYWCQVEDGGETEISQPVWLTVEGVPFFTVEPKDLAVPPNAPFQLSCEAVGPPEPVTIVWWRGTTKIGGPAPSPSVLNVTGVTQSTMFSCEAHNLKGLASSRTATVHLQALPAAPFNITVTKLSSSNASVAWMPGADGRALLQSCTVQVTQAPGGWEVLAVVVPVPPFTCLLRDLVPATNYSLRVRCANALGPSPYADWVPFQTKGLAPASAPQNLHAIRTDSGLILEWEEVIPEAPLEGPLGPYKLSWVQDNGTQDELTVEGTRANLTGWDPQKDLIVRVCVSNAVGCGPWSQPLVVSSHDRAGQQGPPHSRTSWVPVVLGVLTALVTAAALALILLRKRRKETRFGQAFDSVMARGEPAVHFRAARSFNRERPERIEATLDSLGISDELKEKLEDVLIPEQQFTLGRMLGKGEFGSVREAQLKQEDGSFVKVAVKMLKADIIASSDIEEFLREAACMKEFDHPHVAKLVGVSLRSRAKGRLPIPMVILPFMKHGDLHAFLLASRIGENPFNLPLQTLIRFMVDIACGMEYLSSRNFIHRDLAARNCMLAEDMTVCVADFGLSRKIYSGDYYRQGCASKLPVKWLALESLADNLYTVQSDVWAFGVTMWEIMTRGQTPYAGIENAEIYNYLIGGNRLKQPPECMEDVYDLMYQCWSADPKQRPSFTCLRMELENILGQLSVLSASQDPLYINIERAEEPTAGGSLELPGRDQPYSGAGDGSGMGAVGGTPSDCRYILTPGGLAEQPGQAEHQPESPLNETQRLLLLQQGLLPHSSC
As to conditions: at 0.1 µM.

Sequence of Tyrosine-protein kinase Fer (Homo sapiens) (P16591 whole entry, looked up): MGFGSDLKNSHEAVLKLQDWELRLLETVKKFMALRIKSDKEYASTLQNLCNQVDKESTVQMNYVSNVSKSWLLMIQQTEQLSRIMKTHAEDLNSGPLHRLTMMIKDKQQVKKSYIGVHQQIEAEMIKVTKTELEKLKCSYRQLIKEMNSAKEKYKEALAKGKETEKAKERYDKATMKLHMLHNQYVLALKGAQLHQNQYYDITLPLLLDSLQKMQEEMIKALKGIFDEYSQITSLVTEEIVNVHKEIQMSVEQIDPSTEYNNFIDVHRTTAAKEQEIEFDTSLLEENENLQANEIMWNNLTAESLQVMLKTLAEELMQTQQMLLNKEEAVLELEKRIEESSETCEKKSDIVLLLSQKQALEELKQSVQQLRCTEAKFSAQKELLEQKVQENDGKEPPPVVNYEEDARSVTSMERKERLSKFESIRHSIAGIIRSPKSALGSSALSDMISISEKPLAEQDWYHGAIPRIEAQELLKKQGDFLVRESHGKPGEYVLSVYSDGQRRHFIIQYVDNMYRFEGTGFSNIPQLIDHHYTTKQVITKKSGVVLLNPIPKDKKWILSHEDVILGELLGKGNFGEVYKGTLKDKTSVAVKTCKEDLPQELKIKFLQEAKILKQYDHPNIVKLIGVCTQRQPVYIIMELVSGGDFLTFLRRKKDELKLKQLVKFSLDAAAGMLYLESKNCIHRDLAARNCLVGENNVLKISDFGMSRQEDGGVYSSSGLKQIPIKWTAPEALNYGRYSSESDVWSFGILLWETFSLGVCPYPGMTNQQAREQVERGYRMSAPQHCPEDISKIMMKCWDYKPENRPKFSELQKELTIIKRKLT
Sequence of Fibroblast growth factor receptor 1 (Homo sapiens) (P11362 22-822 limits assumed): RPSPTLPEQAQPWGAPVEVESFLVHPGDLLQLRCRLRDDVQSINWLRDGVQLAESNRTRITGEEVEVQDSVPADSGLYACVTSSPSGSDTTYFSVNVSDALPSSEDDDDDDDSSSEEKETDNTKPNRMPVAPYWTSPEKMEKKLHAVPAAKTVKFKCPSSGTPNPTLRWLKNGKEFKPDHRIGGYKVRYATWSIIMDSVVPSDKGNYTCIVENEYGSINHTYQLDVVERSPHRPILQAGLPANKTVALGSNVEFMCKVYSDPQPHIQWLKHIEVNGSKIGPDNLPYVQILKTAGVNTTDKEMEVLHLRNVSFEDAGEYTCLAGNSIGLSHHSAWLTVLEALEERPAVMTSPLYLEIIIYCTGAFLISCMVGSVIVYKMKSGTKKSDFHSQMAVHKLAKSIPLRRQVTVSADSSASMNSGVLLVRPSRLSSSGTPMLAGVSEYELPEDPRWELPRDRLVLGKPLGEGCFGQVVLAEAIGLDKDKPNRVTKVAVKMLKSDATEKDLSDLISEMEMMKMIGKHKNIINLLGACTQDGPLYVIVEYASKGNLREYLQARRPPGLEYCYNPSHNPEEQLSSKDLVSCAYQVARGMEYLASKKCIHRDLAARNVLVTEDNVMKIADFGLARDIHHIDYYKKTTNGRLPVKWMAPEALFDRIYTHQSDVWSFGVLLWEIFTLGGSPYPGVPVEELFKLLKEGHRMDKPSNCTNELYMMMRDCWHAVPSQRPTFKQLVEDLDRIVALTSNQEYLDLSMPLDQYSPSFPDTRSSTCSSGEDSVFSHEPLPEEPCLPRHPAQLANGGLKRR
Sequence of Tyrosine-protein kinase Fgr (Homo sapiens) (P09769 2-529 limits assumed): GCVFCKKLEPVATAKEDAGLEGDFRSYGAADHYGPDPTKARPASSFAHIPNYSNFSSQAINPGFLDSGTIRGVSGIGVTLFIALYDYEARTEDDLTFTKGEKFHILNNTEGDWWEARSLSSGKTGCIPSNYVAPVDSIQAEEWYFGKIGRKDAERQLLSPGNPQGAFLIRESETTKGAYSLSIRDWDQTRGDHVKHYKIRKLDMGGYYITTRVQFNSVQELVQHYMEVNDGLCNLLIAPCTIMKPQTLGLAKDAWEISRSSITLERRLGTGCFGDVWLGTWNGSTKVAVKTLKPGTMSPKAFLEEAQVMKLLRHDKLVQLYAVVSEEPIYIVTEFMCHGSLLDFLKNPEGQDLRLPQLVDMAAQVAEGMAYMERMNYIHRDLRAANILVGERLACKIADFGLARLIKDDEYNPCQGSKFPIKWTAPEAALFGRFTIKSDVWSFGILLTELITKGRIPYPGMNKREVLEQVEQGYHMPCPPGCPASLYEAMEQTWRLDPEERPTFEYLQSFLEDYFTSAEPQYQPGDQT
Sequence of Vascular endothelial growth factor receptor 1 (Homo sapiens) (P17948 whole entry): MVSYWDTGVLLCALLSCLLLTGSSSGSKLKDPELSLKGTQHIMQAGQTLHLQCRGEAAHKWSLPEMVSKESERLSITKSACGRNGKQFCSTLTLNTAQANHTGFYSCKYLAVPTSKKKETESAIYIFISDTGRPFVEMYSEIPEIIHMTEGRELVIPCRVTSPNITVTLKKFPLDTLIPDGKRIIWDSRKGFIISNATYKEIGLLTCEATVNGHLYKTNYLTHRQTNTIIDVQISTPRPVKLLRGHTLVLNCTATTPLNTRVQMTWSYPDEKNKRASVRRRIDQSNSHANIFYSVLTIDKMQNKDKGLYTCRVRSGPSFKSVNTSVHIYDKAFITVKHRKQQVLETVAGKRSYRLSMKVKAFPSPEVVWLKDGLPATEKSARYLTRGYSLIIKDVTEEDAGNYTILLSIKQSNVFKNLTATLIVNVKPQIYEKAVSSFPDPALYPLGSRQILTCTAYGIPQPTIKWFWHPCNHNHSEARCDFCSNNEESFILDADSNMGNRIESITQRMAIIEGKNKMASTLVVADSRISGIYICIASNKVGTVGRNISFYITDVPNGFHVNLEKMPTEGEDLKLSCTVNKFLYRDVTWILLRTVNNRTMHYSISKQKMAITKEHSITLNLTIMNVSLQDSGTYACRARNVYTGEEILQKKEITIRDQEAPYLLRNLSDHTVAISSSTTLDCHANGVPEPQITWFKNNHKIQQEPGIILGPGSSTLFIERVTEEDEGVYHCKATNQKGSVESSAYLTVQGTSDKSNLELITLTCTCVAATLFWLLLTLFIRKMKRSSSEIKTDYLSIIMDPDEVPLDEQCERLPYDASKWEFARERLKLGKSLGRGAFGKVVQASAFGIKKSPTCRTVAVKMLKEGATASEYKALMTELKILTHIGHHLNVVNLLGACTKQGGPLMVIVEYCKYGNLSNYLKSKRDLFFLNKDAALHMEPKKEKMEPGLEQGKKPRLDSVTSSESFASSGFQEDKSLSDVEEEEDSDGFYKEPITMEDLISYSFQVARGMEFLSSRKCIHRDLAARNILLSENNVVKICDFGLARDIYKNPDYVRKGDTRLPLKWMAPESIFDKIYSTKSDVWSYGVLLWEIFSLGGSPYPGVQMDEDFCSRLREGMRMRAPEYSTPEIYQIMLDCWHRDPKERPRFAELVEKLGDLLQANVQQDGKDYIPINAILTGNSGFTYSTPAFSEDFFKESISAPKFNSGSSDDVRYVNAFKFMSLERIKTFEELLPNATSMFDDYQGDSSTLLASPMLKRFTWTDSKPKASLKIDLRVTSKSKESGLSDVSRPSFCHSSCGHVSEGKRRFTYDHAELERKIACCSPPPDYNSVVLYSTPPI
Sequence of Fibroblast growth factor receptor 3 (Homo sapiens) (P22607 23-806 limits assumed): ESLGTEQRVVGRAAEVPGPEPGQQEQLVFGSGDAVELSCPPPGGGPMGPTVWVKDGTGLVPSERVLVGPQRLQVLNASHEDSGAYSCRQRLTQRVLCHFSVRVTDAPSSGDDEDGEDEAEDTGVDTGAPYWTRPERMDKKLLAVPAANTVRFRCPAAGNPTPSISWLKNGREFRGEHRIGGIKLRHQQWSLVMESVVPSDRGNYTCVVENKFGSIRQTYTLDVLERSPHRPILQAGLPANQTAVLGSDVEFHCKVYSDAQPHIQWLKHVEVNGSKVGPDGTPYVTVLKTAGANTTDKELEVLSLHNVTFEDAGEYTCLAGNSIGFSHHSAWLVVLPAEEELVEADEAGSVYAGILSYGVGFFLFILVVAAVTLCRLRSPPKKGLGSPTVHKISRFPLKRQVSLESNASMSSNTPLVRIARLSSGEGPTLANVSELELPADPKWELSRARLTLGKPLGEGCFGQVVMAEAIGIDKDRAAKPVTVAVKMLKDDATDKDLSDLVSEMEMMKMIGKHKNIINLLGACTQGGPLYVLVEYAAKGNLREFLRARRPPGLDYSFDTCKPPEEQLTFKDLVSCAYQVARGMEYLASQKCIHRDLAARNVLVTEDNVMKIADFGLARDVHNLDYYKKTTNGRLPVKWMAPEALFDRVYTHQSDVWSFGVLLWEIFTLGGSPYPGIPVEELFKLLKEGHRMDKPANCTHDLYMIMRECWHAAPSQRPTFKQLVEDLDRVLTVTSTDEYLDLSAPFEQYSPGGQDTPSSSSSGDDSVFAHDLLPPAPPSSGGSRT
Sequence of Fibroblast growth factor receptor 4 (Homo sapiens) (P22455 22-802 limits assumed): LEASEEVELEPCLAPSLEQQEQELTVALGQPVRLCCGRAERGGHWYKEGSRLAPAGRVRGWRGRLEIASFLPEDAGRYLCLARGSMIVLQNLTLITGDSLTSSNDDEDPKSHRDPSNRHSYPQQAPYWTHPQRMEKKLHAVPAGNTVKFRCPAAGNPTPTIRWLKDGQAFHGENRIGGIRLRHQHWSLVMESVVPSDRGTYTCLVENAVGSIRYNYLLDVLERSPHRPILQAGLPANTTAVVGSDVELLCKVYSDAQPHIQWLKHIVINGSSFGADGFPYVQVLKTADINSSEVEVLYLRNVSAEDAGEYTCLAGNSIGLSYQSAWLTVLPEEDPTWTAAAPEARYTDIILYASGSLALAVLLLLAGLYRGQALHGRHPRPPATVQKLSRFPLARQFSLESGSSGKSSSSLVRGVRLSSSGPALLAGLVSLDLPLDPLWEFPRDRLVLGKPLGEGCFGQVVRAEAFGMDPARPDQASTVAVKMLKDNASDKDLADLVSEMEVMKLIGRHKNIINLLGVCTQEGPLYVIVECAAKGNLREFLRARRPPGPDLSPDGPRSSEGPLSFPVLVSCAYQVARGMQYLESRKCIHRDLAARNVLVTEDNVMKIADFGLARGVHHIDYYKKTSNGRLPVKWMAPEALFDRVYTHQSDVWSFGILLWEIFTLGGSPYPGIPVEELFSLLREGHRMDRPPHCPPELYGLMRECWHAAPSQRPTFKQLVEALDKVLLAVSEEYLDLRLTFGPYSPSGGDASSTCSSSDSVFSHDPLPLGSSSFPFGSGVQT

For the compound `COc1ccc(-c2nn3ncccc3c2-c2ccnc(Nc3cccc(C(F)(F)F)c3)n2)cc1`, the inhibition in assay [1] is 1.69%; in assay [2], 3.15%; in assay [3], 2.54%; in assay [4] it was 1.38%; in assay [5], -1.86%; in assay [6] it was 2.73%. Moreover, the inhibition turned out to be 0.17% in assay [7]; 2.6% in [8]; 4.58% in assay [9]; 1.02% in assay [10]; 0.55% in [11]; 10.2% in assay [12]. Besides, the inhibition in assay [13] was 42.1%; in assay [14], 4.29%; in [15] it was 10.2%; in assay [16], 1.01%; in [17] it was 1.12%; in assay [18] it was -4.47%. In addition, the inhibition in assay [19] is -0.27%; in assay [20] it was 1.68%.

Take `N#Cc1c(NC(=O)c2ccccc2F)sc2c1CCCC2`: the inhibition in [1] was 1.99%; in [2], -0.84%; in assay [3], -1.66%; in assay [4], -6.27%; in [5], -0.77%; in assay [6], -3.13%. Further, the inhibition in assay [7] is -2.53%; in assay [8], -2.94%; in assay [9] it was -1.6%; in [10], 1.12%; in assay [11], -0.54%; in assay [12], 1.26%. Besides, the inhibition in assay [13] is 1.21%; in assay [14], -1.64%; in [15], -1.09%; in [16], 0.49%; in assay [17], -1.06%; in assay [18] it was -2.89%. Besides, the inhibition was 0.85% in assay [19] and -1.29% in [20].

As for `N#Cc1cccc(Nc2nccc(-c3cnn4ncccc34)n2)c1`, the inhibition in assay [1] was 48.9%; in assay [2], 7.07%; in assay [3], 34.3%; in assay [4], 4.73%; in assay [5], 8.94%; in [6], 7.31%. In addition, the inhibition in assay [7] is 23.4%; in [8], 9.72%; in [9], 17.2%; in [10], -0.11%; in assay [11], 5.22%; in [12], 11.1%. For the same compound, the inhibition in [13] was determined as 41.7%; in assay [14] it was 8.37%; in [15], 28.3%; in [16] it was 18.5%; in assay [17], 68%; in assay [18] it was 7.57%. Further, the results for the inhibition in [19] and in assay [20] were 11% and 7.97%, respectively.

Consider `CN(c1ccc(NC(=O)Nc2ccc(OC(F)(F)F)cc2)cc1)c1ccnc(Nc2cccc(S(N)(=O)=O)c2)n1`, for which the inhibition in assay [1] worked out at 60.4%; in assay [2], 4.7%; in assay [3] it was 21.8%; in [4], 2.49%; in assay [5], 20.3%; in assay [6], 16.2%. The inhibition is 53.9% in assay [7]; 3.87% in assay [8]; 23.3% in [9]; -0.53% in assay [10]; 2.57% in assay [11]; 13.8% in assay [12]. Also, the inhibition in assay [13] came to 57.2%; in assay [14], 44.4%; in [15], 96.1%; in assay [16], 28.6%; in assay [17] it was 87.4%; in [18], 2.56%. The inhibition in [19] is -2.45%; in assay [20], 3.15%.

With `O=C1Nc2ccc(-c3cccnc3)cc2C1=Cc1cc(Br)c(O)c(Br)c1`, the inhibition worked out at 9.05% in assay [1]; 2.71% in [2]; 2.85% in assay [3]; 4.47% in assay [4]; 1.74% in assay [5]; 3.81% in [6]. For the same compound, the inhibition was 5.51% in assay [7]; 9.43% in assay [8]; 8.18% in assay [9]; 1.39% in assay [10]; 3.07% in [11]; 1.1% in assay [12]. The inhibition in [13] was determined as 7.55%; in [14], 2.53%; in [15] it was 2.06%; in assay [16], 1.83%; in [17], 7.91%; in [18], 11.8%. In addition, the inhibition in assay [19] was determined as 6.13%; in assay [20], 3.07%.

Take `FC(F)(F)c1ccc(-c2nn3ncccc3c2-c2ccnc(Nc3ccc4c(c3)OCCO4)n2)cc1`: the inhibition in assay [1] was 12.1%; in assay [2] it was -0.13%; in [3] it was 1.22%; in assay [4] it was 7.55%; in assay [5], 6.28%; in [6], 6.74%. In addition, the inhibition in assay [7] was found to be 11.1%; in assay [8] it was 6.49%; in assay [9], 6.94%; in [10] it was 6.29%; in [11], 11.7%; in assay [12] it was 25.6%. Also, the inhibition worked out at 61.1% in [13]; 1.91% in assay [14]; 4.89% in [15]; 1.7% in assay [16]; 0.28% in assay [17]; 4.42% in assay [18]. The inhibition amounted to 5.73% in assay [19] and 1.27% in assay [20].

In the case of `Nc1nccc(C#Cc2cncnc2Nc2ccc(OCc3cccc(F)c3)c(Cl)c2)n1`, the inhibition in [1] turned out to be 3.48%; in assay [2], 3.46%; in [3] it was 4.65%; in [4], 5.53%; in assay [5] it was 4.02%; in [6], 4.45%. In addition, the inhibition in [7] was 8.42%; in assay [8], 5.34%; in assay [9] it was 5.62%; in assay [10] it was 2.52%; in [11], -2.31%; in [12], 0.12%. In addition, the inhibition was 4.81% in [13]; 2.06% in assay [14]; 3.36% in [15]; 0.89% in assay [16]; 3.87% in assay [17]; 3.95% in [18]. The inhibition was -1.09% in assay [19] and 3.02% in assay [20].
